Screening results (PubChem)
An excerpt weighted towards active compounds, which were near 11% of everything screened.
RORgamma inh: blocks mouse ROR gamma transcriptional activity. actives 5.4% (n = 310,000). Potency, µM (top dose mostly 53.6 µM), most hits filed as inhibitors. P51450. AID 2551. Drosophila S2 Gal4-RORgamma UAS-luciferase reporter, 20 h; also: nearly all actives have a fitted effect of over 60% in size
Target sequence (P51450 whole entry, looked up, the tested form may be a part): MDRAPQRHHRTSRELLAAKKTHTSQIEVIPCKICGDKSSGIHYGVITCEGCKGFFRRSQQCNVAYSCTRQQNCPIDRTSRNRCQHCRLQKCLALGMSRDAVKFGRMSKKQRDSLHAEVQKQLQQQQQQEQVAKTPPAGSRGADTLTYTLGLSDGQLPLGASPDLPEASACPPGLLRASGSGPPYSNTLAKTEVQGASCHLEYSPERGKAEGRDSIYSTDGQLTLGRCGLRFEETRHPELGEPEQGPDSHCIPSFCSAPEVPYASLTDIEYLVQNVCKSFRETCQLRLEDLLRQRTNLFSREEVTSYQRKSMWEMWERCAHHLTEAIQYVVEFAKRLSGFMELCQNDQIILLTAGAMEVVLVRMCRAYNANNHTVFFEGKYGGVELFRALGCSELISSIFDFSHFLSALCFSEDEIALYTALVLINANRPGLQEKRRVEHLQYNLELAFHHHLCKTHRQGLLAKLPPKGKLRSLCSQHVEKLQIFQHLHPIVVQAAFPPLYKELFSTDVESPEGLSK
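Stably transfected Drosophila Schneider cells are the test system, with ROR gamma fused to Gal4 and luciferase under UAS control; luminescence is read after 20 hr of 700 uM copper sulfate induction at ambient temperature.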
MCF10A rerep: induces DNA re-replication in MCF 10a normal breast cells | MCF 10A DNA re-replication, Hoechst nuclear intensity, 48 h | Potency, µM (doses to about 46.1 µM), actives largely listed as activators | actives 2.9% (n = 350,000) | AID 624296; also: nearly all actives have a fitted effect of over 50% in size
IL-1B inflam inh: inflammasome signaling inhibition, IL-1 beta readout; activity change, % at 57.5 µM; actives 4.7% (n = 360,000); AID 743279; THP-1 LPS/ATP IL-1B secretion, AlphaLISA, 16 h; hits give low values; in the data active = activity change below about -50%; inconclusive = mostly about -30% to -49%
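Secreted IL-1B measured by AlphaLISA bead assay after 16 h compound exposure of THP-1 cells; compounds (final up to 57.5 uM) added 1 h before LPS (250 ng/mL) and ATP (1.25 mM) stimulation; lower signal means less secretion.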
VP16 counter: Gal4-VP16 reporter inhibition counter-screen | Drosophila S2 Gal4-VP16 UAS-luciferase, luminescence, 20 h | Potency, µM (titrated, usually from 53.6 µM), most hits filed as inhibitors | actives 3.5% (n = 310,000) | AID 2546;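 also: Gal4-VP16 expression switched on by copper sulfate through the metallothionein promoter; nearly all actives have a fitted effect of over 50% in size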
SW480 rerep: induces DNA re-replication in SW480 colon adenocarcinoma cells | actives 1.8% (n = 340,000) | Potency, µM (titrated, usually from 46.1 µM), most hits filed as activators | AID 624297 | SW480 DNA re-replication, Hoechst DNA content imaging, 48 h; also: nearly all actives have a fitted effect of over 55% in size
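250 cells/well; 23 nL cpd via pin tool; 48 hr, 37 C, 5% CO2; Hoechst 40 min; imager read of total nuclear intensity, ex 405/em 500-530 nm.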
Large screens that a line does not name were inactive. Unless noted, calls follow the shape of the dose curve; as a rule, active = well fitted curve in the direction sought with a large enough effect; inconclusive = small, poorly fitted or top-dose-only effect, or another doubt; inactive = no such curve, though single readings can be large; an effect the other way counts as inactive or inconclusive.

CCOc1ccccc1OCCN1CCCC1	none
Cc1ccc(C)c(NC(=O)CSc2nc3nc(-c4cccs4)cc(C(F)(F)F)c3c(=O)[nH]2)c1	MCF10A rerep 21µM
Cc1ccccc1C(=O)NC(=S)N(C)CCc1ccccn1	RORgamma inh 7.08µM, VP16 counter inconclusive
COc1ccc(Nc2nc(-c3cccs3)cs2)c(OC)c1	none
Cc1cccc(-c2cc3nc(C)cc(NCCCN(C)C)n3n2)c1	MCF10A rerep inconclusive, IL-1B inflam inh -100.6 (no result: VP16 counter)
COc1ccccc1CN(C)C(=O)c1ccc(COc2ccccc2)cc1	MCF10A rerep inconclusive, IL-1B inflam inh -76
CC[C@H]1NC(=O)c2cc(S(N)(=O)=O)c(Cl)cc2N1	none (no result: IL-1B inflam inh)
O=C1NC(=Nc2ccccc2Cl)S/C1=C\c1ccc(C(=O)O)cc1	SW480 rerep inconclusive
Cc1cccc(Oc2nc(CN3CCOCC3)nc3sc4c(c23)CCCC4)c1	RORgamma inh 11µM, MCF10A rerep inconclusive, IL-1B inflam inh inconclusive, VP16 counter inconclusive
Cc1sc2ncnc(NCC(O)c3ccccc3)c2c1C (stereo not given)	RORgamma inh inconclusive, VP16 counter 16µM
CCCCN1CCCCC1(C)C(=O)NCc1cccc(OC)c1 (stereo not given)	none (no result: RORgamma inh, MCF10A rerep, VP16 counter, SW480 rerep)
O[C@@H]1CN(CC2CCCCC2)[C@@H](c2ccc(Cl)cc2)C[C@H]1n1cc(C2CC2)nn1	IL-1B inflam inh -50.7 (no result: RORgamma inh, MCF10A rerep, VP16 counter, SW480 rerep)
Cc1[nH][nH]c(=O)c1C(c1c(C)[nH][nH]c1=O)c1cn(Cc2ccccc2Cl)c2ccccc12	RORgamma inh inconclusive, MCF10A rerep 6.5µM, SW480 rerep 16µM
CCCCNC(=O)Cn1cnc([N+](=O)[O-])n1	SW480 rerep 7.3µM
Cc1[nH]n(-c2ccccc2)c(=S)c1C=Nc1ccc([N+](=O)[O-])cc1	RORgamma inh 3.2µM, MCF10A rerep inconclusive, VP16 counter 7.1µM
Cc1ccc(O)c(C(=O)c2cnn(-c3ccccc3)c2)c1	MCF10A rerep inconclusive, SW480 rerep inconclusive
Nc1nc(SCc2ccccc2)c2ncn(Cc3ccccc3)c2n1	IL-1B inflam inh -63.8 (no result: RORgamma inh, VP16 counter)
CC(=O)Nc1cccc(OC(=O)COc2ccc(Br)cc2)c1	SW480 rerep 29.1µM
C=CCn1cc(C(=O)OC)c(=O)c2cc(S(=O)(=O)N3CCC(C)CC3)ccc21	RORgamma inh 11µM
O=C(O)CN1C(=O)S/C(=C\c2cccnc2)C1=O	SW480 rerep inconclusive
CSCCC(NC(=O)/C(=C/c1ccco1)NC(=O)c1ccc(Br)o1)C(=O)O (stereo not given)	none
CCOc1ccccc1N1C(=O)c2ccc(C(=O)Nc3cccnc3)cc2C1=O	VP16 counter 12.6µM
COc1ccccc1NS(=O)(=O)c1cc(C(=O)NCc2ccco2)ccc1C	IL-1B inflam inh -63
Cc1ccc(Sc2cc(C(=O)NCCN(C)C)c3ccccc3n2)cc1	none
COc1ccccc1C(=O)O/N=C(\N)c1ccccn1	RORgamma inh 3.16µM, VP16 counter inconclusive
c1ccc(Cc2nnc3n2N=C(c2ccccc2)CS3)cc1	none
C=CCn1c2ccccc2c(=O)c2cc(C#Cc3cc(OC)cc(OC)c3)ccc21	MCF10A rerep inconclusive, SW480 rerep 6.5µM (no result: RORgamma inh, VP16 counter)
Cc1cccc(C)c1NC(=S)NCc1ccccc1	none
O=C(COC(=O)c1ccc2ncsc2c1)NCc1ccccc1Cl	none (no result: RORgamma inh, VP16 counter)
Cn1c(-c2ccccc2)cnc1N	RORgamma inh 13µM, IL-1B inflam inh inconclusive
COCc1[nH]nc2c1C(c1sccc1C)C(C#N)=C(N)O2 (stereo not given)	IL-1B inflam inh -81
COC(=O)c1c(NC(=O)CN2C(=O)NC3(CCCCC3C)C2=O)sc2c1CCC2 (stereo not given)	IL-1B inflam inh -52.3 (no result: RORgamma inh, VP16 counter)
COc1ccccc1C(=O)N(CCC1CCCN1C)c1nc2ccccc2s1 (stereo not given)	RORgamma inh 7.08µM, IL-1B inflam inh -78.3, VP16 counter inconclusive
C=C1c2ccccc2O[C@H](C(=O)OCC)[C@@H]1CCC(C)C (tested in a mixture with another compound)	RORgamma inh inconclusive (no result: MCF10A rerep, IL-1B inflam inh, SW480 rerep)
COc1ccc(OC)c(-c2cc(C3CCN(c4cc(Cl)nc(N)n4)CC3)[nH]n2)c1	MCF10A rerep 20.6µM, SW480 rerep inconclusive
CC(OC(=O)CCOc1ccccc1)C(=O)Nc1ccc(Cl)cn1 (stereo not given)	MCF10A rerep 16.4µM, SW480 rerep inconclusive
Fc1ccc(Nc2nnc(-c3ccncc3)s2)cc1Cl	none (no result: RORgamma inh, MCF10A rerep, VP16 counter, SW480 rerep)
CCN(c1ccccc1)S(=O)(=O)c1ccc(OC)c(NC(=O)CNC)c1	MCF10A rerep 8.2µM
CCc1nc(Sc2nnnn2-c2ccccc2)c2c3c(sc2n1)CCCC3	MCF10A rerep 18µM, IL-1B inflam inh -81, SW480 rerep inconclusive
CCOCCCn1c(=NC(=O)c2cccs2)c(C#N)cc2c(=O)n3ccccc3nc21	MCF10A rerep inconclusive, SW480 rerep 12µM
COc1ccc2sc(N(CCCN(C)C)C(=O)c3nc4ccccc4s3)nc2c1	none
FC(F)Oc1ccc(-c2c[n+]3c(n2-c2ccccc2)CCCCC3)cc1	IL-1B inflam inh inconclusive
Cc1ccccc1CC(=O)Nc1ccc2c(c1)c(=O)n(C)n2-c1ccccc1F	none (no result: RORgamma inh, MCF10A rerep, VP16 counter, SW480 rerep)
OCC1(CCOc2ccccc2)CCN(Cc2ccncc2)CC1	MCF10A rerep inconclusive
S=C(Nc1cccc2ccccc12)NN1CCCCCC1	none (no result: RORgamma inh, VP16 counter)
COc1ccc(NC(=O)CN2CCN(C(=O)N3CCOCC3)CC2)cc1	none
CC(C)(Oc1ccc(Cl)cc1)C(=O)OCn1nnc2ccccc2c1=O	RORgamma inh inconclusive, VP16 counter 2.5µM
